The results in this text go back to PubChem BioAssay.

Calls of active or inactive are those of the source. Unless noted, the rule behind the calls is not given here.

Assay [1] in a line: HepG2 liver cancer cell viability effects, profiling panel, resazurin fluorescence, 24 h, PK04 Diversity Set (AID 1172). Note: test concentration not given here. As to conditions: higher = more signal. Background: The colour change of resazurin is a common sign of viable cells or microbes.
Assay [2] is described as follows: basal S. cerevisiae growth modulation, no modifier, primary screen, OD600, strain BY4716, 24 h, basal condition (AID 1173). As to conditions: OD600, 24 h, higher = more signal, called active from +8 up or from −8 down.
The nature of assay [3]: MM1S myeloma cell viability, profiling panel, resazurin fluorescence, basal, 24 h, PK04 Diversity Set (AID 1174).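 Note: MM1S multiple myeloma cell line; test concentration not given here.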 Particulars: higher = more signal, called active from +8 up or from −8 down.
Assay [4] has as its target Dihydroorotate dehydrogenase (quinone), mitochondrial (Plasmodium falciparum (isolate 3D7)) (UniProt Q08210). As to the kind of experiment: PfDHODH enzyme inhibitors, primary screen, biochemical, C-terminal His tag, absorbance 600 nm (AID 1175).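 Note: recombinant parasite enzyme with a five histidine tag at its C terminus; test concentration not given here.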 As to conditions: DCIP absorbance 600 nm, higher = more signal, called active from +8 up or from −8 down.
Assay [5] is described as follows: P. aeruginosa biofilm formation inhibitors, primary screen, strain PAO1, LB-PBS medium, absorbance 600 nm (AID 1176). Note: test concentration not given here. Particulars: P. aeruginosa PAO1 growth/biofilm, A600, 12 h; higher = more signal.
Assay [6] in a line: S. cerevisiae RM11-1a growth modifiers, primary screen, strain RM11-1a, OD600, basal, 24 h (AID 1177).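 Note: cultures grown under basal conditions with no added stressor; test concentration not given here.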 Particulars: OD600, 24 h, higher = more signal, called active from +8 up or from −8 down.
Assay [7] can be described thus: E. coli acrAB mutant growth effects, primary screen, E. coli filamentation inducers, strain DRC39, OD650, 24 h (AID 1178).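 Note: growth measured as culture turbidity by optical density at 650 nm; test concentration not given here.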 Particulars: higher = more signal, called active from +8 up or from −8 down.
A short description of assay [8]: E. coli acrAB mutant growth effects, primary screen, E. coli filamentation inducers, strain DRC39, OD650, 48 h (AID 1179).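 Note: screen aims at cell division blockers that make cells filament.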 Particulars: E. coli DRC39 delta-acrAB growth, higher = more signal, called active from +8 up or from −8 down.
A short description of assay [9]: RPMI8226 myeloma cell viability, profiling panel, resazurin fluorescence, basal, 24 h, PK04 Diversity Set (AID 1180).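 Note: RPMI8826 multiple myeloma cell line at 5000 cells per well; test concentration not given here.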 Particulars: higher = more signal.
In assay [10] the target is E3 ubiquitin-protein ligase XIAP (Homo sapiens) (UniProt P98170). As to the kind of experiment: XIAP binders, primary screen, biophysical, small-molecule microarray, fluorescence 635 nm (AID 1181).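 Note: score merges 667 nm emission and signal to noise over triplicate slides.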 As to conditions: small-molecule microarray binding, higher = more signal.
Chain of E3 ubiquitin-protein ligase XIAP (Homo sapiens) (P98170 whole entry, looked up): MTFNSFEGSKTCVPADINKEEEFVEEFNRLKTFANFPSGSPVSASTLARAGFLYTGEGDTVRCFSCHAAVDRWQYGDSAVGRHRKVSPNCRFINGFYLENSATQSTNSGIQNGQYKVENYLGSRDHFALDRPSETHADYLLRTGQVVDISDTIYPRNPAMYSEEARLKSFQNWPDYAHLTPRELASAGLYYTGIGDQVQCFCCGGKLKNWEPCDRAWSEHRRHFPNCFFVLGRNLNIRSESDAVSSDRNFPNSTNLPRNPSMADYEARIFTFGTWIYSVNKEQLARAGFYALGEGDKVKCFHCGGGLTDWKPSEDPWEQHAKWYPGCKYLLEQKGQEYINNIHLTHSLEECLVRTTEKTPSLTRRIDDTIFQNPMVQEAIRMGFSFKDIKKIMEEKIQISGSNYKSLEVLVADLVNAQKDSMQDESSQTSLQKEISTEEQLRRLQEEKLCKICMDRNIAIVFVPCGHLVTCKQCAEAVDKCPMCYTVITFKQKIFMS

Chain of Dihydroorotate dehydrogenase (quinone), mitochondrial (Plasmodium falciparum (isolate 3D7)) (Q08210 whole entry, looked up): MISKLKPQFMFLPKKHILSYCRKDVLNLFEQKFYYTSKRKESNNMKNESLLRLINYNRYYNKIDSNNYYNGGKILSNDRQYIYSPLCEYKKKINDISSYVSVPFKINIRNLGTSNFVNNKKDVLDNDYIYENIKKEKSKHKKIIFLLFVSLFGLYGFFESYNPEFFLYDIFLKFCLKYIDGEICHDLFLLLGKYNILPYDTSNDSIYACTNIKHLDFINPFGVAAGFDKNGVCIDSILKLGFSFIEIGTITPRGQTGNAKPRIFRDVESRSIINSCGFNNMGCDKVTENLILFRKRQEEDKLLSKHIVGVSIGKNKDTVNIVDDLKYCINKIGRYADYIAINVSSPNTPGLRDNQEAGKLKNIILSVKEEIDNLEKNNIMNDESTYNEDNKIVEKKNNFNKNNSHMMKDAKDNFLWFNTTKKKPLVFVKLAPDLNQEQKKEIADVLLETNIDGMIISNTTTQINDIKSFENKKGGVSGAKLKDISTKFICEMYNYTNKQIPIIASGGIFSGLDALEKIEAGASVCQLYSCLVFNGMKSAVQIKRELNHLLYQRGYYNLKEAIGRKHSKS

Take `O=C1C[C@@](C(=O)NCc2ccccc2)(c2ccc([N+](=O)[O-])cc2)[C@@H](c2ccc(CO)cc2I)N1C1CCCCC1`: the z-score in assay [1] is -0.327; in assay [2] it was 0.432 (inactive); in assay [3], 0.566 (inactive); in [5] it was -0.301 (inactive); in assay [6], 1.88 (inactive); in [7] it was 0.445 (inactive). The z-score in [8] is -0.0118 (inactive); in [9], 0.787. For the same compound, the composite z-score in [4] was 0.634 (inactive); in [10], -0.115.
Turning to `Cc1ccc(C(C)CC(O)C2C=CC3C(=O)N(Cc4ccccc4)C(=O)C3N2n2cnnc2)o1` (stereo not given), the z-score in assay [1] is -1.13; in assay [2], -9.36 (active); in assay [3], -0.817 (inactive); in assay [5], 0.368 (inactive); in assay [6] it was -1.4 (inactive); in assay [7], -1.46 (inactive). Besides, the results for the z-score in assay [8] and in assay [9] were -1.22 (inactive) and -0.841, respectively. Moreover, the values for the composite z-score in [4] and in [10] were -0.101 (inactive) and 0.263, respectively.
`Cc1ccc(S[C@]2(C(=O)O)CC(=O)N(Cc3ccccc3C(F)(F)F)[C@@H]2c2ccc(CO)cc2)cc1`: the z-score is 0.44 in assay [1]; -0.0891 (inactive) in [2]; 0.478 (inactive) in assay [3]; 0.127 (inactive) in assay [5]; 0.383 (inactive) in assay [6]; 0.232 (inactive) in [7]. In addition, the z-score in assay [8] is 1.14 (inactive); in [9], -0.285. Further, the composite z-score in assay [4] is 0.52 (inactive); in [10] it was -0.313.
Regarding `COc1ccc([Si](C)(C)[C@@H]2[C@@H](CCO)O[C@]3(C(=O)N(Cc4ccc(N5C(=O)c6ccccc6Oc6ccccc65)cc4)c4ccccc43)[C@H]2C)cc1`, the z-score in [1] was 0.0213; in assay [2], 2.15 (inactive); in assay [3], -0.848 (inactive); in assay [5], 2.88 (inactive); in assay [6], 4.38 (inactive); in [7], 0.365 (inactive). The z-score was -0.275 (inactive) in [8] and -3.07 in [9]. Moreover, the figures for the composite z-score in assay [4] and in assay [10] were -0.343 (inactive) and -0.203, respectively.
On to `O=C1c2ccccc2[C@](Cc2ccccc2I)(C(=O)NC2CC2)[C@H](c2ccc(CO)cc2)N1Cc1ccccc1Cl`, for which the z-score in assay [1] is 0.197; in [2] it was 0.504 (inactive); in assay [3], -0.405 (inactive); in [5], 0.925 (inactive); in assay [6] it was 1.9 (inactive); in [7], 0.258 (inactive). Further, the z-score in assay [8] is -0.507 (inactive); in assay [9] it was -0.506. Also, the composite z-score in assay [4] was 0.37 (inactive); in assay [10] it was 0.0432.
On to `CCCNC(=O)[C@@H]1c2ccccc2C(=O)N(CC23CC4CC(CC(C4)C2)C3)[C@H]1c1ccc(CO)cc1`, for which the z-score in assay [1] was -0.411; in [2], -0.774 (inactive); in assay [3], 0.411 (inactive); in [5], 0.718 (inactive); in [6], 0.987 (inactive); in assay [7], -0.0494 (inactive). Also, the z-score in [8] is -0.501 (inactive); in assay [9] it was 0.748. Further, the composite z-score was 0.627 (inactive) in [4] and 1.94 in assay [10].
Take `CN(C)C(=O)[C@@]1(CCC(=O)OC(C)(C)C)COC(c2ccc(OCCCO)cc2)=N1`: the z-score in [1] is 0.791; in [2] it was -0.874 (inactive); in assay [3], 0.265 (inactive); in assay [5], -0.512 (inactive); in assay [6], -0.0602 (inactive); in assay [7] it was 0.115 (inactive). Further, the z-score in [8] was 0.465 (inactive); in assay [9] it was -0.195. Also, the figures for the composite z-score in assay [4] and in assay [10] were -0.883 (inactive) and -0.0559, respectively.
As to `O=C1OCCC=C[C@H]2OC34C=CCN(Cn5nnc6ccccc65)C(=O)[C@H]3N(CCCCCO)C(=O)[C@@H]4C12` (stereo not given in full), the z-score in assay [1] was -0.444; in assay [2], 0.994 (inactive); in assay [3], 0.241 (inactive); in [5], -0.0432 (inactive); in assay [6] it was 0.137 (inactive); in assay [7], 0.672 (inactive). Also, the results for the z-score in assay [8] and in [9] were 0.774 (inactive) and 0.618, respectively. Besides, the composite z-score in [4] is -0.951 (inactive); in [10], -0.0943.
`C=CCNC(=O)[C@H]1[C@@H]2C(=O)O[C@@H](c3ccccc3)[C@@H](c3ccccc3)N2[C@@H](c2ccc(O)cc2)[C@]12C(=O)N(C(=O)OCCOC)c1ccc(C#CC3(O)CCCCCC3)cc12`: the z-score in assay [1] is -0.0051; in assay [2], -0.897 (inactive); in assay [3], 0.221 (inactive); in assay [5], 0.806 (inactive); in assay [6] it was 2.27 (inactive); in [7], 0.665 (inactive). Further, the z-score is 0.951 (inactive) in assay [8] and 0.41 in assay [9]. For the same compound, the values for the composite z-score in assay [4] and in assay [10] were 0.157 (inactive) and 0.0479, respectively.
For the compound `C[C@H]1ON(c2ccccc2)[C@@H](c2ccccc2)[C@@H]1C(=O)N1C(=O)OC[C@@H]1c1ccccc1`, the z-score was 0.565 in assay [1]; 0.551 (inactive) in assay [2]; 0.715 (inactive) in assay [3]; -0.189 (inactive) in [5]; 1.5 (inactive) in assay [6]; 0.259 (inactive) in assay [7]. The z-score is -0.0075 (inactive) in [8] and 0.942 in [9]. For the same compound, the results for the composite z-score in assay [4] and in [10] were -0.199 (inactive) and -0.123, respectively.
In the case of `COCCOC(=O)N1C(=O)[C@@]2(c3cc(C#Cc4ccc(OC)cc4)ccc31)[C@H](C(N)=O)[C@H]1C(=O)O[C@H](c3ccccc3)[C@H](c3ccccc3)N1[C@@H]2c1ccc(OCCO)cc1`, the z-score in assay [1] is 0.0456; in [2], 1.61 (inactive); in [3], -1.41 (inactive); in assay [5], 1.71 (inactive); in assay [6], 2.42 (inactive); in assay [7] it was -0.315 (inactive). Also, the values for the z-score in [8] and in assay [9] were -0.697 (inactive) and -1.82, respectively. For the same compound, the composite z-score in [4] is -0.0352 (inactive); in assay [10], -0.157.
